The list is not random: actives were taken first. Their share in the collection is about 4.6%.
D1 ag – human D1 receptor agonism. 360,000 tested, 1% active. HEK293 T-REx D1 cells, calcium flux, agonist mode. activation, % at 2 µM. P21728; further: 0% is about no effect
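Tetracycline-induced HEK293 TREx D1 cells, force-coupled to calcium signalling, were dye-loaded with a no-wash calcium kit. Compound was pin-added after a 10 s baseline. Fluorescence was read kinetically at 1 cycle/s for 180 s, with calcium rises flagged as agonism.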
D1 PAM – human D1 dopamine receptor positive modulation; potentiation, % at 10 µM; 360,000 tested, 0.036% active; HEK293 TREx D1 cells, calcium flux, dopamine EC20 potentiation; P21728; in the data active means potentiation above about 30%; further: 0% is about no effect
TRHR enhancer – allosteric enhancers of human TRH receptor; 360,000 tested, 0.66% active; AID 493056; P34981; enhancement, % at 2 µM; TRHR cells, fluo-8 calcium fluorescence, EC20 TRH enhancement; in the data active means enhancement above about 30%; further: 0% is about no effect
Target sequence (P34981 whole entry, looked up): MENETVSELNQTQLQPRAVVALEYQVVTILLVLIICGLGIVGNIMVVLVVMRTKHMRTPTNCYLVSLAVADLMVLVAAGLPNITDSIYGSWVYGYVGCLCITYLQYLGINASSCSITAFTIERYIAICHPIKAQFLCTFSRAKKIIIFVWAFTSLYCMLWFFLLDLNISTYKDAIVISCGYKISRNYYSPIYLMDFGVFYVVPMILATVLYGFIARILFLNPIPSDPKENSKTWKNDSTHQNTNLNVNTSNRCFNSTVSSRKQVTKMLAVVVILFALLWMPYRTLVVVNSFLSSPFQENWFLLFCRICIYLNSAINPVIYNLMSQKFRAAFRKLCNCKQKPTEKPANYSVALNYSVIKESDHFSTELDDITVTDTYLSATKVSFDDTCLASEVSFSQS
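TRHR-expressing cells loaded with fluo-8 calcium dye were read kinetically (ex 480/em 530) during compound addition, then stimulated with an EC20 of TRH (10 nM final). Enhancement of the Gq-mediated intracellular calcium response was scored.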
TRHR ag – activates the human TRH receptor | activation, % at 2 µM | TRHR cells, calcium flux fluo-8, FDSS agonist mode | P34981 | 360,000 tested, 0.18% active; further: 0% is about no effect
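Agonist-mode FDSS calcium read (Ex 480/Em 530, 1 s cycles) in 1536-well TRHR cells with fluo-8 dye, after 10-cycle baseline and 23 nL compound addition; TRH at EC20 (10 nM final) added afterwards for the enhancer phase.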
D1 antagonist – antagonists of human D1 dopamine receptor | HEK293 TREx D1 cells, calcium flux, dopamine EC80; hits give low values | P21728 | 360,000 tested, 3.2% active | AID 504652 | activity change, negative = inhibition, % at 10 µM; in the data active means activity change below about -30%; further: on the % scale 0 is the no-effect control and ±100 the full control effect
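Calcium flux readout: force-coupled, inducible Hek293 Trex D1 line, cells induced overnight at 30 C with tetracycline, dye-loaded 30–90 min at RT. Antagonism scored against EC80 dopamine challenge given 180 s after compound.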
* = called active by the depositor; . = no result shown; ! = not confirmed by another sample. Unless noted, no stated cut-off is given here; in the data, active means activation above about 30%; inactive means the rest.

SMILES	D1 ag	D1 PAM	TRHR enhancer	TRHR ag	D1 antagonist
COc1ccc(C(=O)Nc2nnc(SCc3cc(=O)c4cc(C)ccc4[nH]3)s2)cc1OC	-0.7	-3.1	-1.5	0.0	3.2
CC(C)c1cc(C(=O)Nc2cccc(Cl)c2)no1	4.4	-4.0	6.5	1.2	-10.9
C/C(=N/NC(N)=S)c1cc2ccc(O)cc2oc1=O	5.6	-4.7	1.5	3.6	5.6
COc1ccc(Cn2c(=S)[nH]c3cc(C(=O)NCc4cccnc4)ccc3c2=O)cc1	3.1	-2.8	0.7	0.6	10.0
Cc1ccc(-n2nc(C(=O)N3CCCCC3)c(=O)n(C)c2=O)cc1	0.7	-2.4	-1.3	0.4	-13.6
CCc1ccc(CNC(=O)Cn2nc(C)c3nn(-c4ccc(Cl)cc4)c(C)c3c2=O)cc1	0.8	-2.6	-10.5	-0.5	-1.9
O=C(N/N=C/c1cccnc1)c1ccc2c(c1)OCO2	2.8	-3.0	-0.7	-0.1	-34.6*
Cc1ccccc1N1CC(C(=O)Nc2ccc(S(=O)(=O)N3CCCCC3)cc2)CC1=O (centres undefined)	4.5	-1.7	34.8*	-0.9	-10.5
CCN1C(=O)/C(=C/N2CCc3ccccc32)SC1=S	2.0	0.1	1.3	0.9	-19.2
CN(C)c1ccc(C(CNC(=O)c2ccccc2)N2CCc3ccccc32)cc1 (centres undefined)	0.7	-0.1	-0.9	-0.2	-21.6
O=C(O)CCc1nn2cc(-c3ccccc3)nc2[nH]c1=O	0.8	-5.2	-0.8	0.3	-79.1*
O=C(Nc1nnc(N2CCCCCC2)s1)Nc1cc(F)ccc1F	2.1	-2.1	-0.9	0.4	2.8
O=C1c2ccccc2C(O)N1c1ccc(Cl)cc1 (centres undefined)	0.0	1.8	-3.3	0.1	-0.8
Cc1cc(OCC(=O)N2CCN(c3ccc(F)cc3)CC2)c2c(C)cc(=O)oc2c1	-0.2	-3.1	2.7	0.0	-32.7*
Cc1nc2sccn2c(=O)c1S(=O)(=O)NCC1CCN(Cc2ccccc2Cl)CC1	4.6	9.2	-1.3	0.7	-66.1*
CCCn1c(=O)c2sccc2n2c(CCCC(=O)NCCOC)nnc12	0.0	-1.1	7.7	0.4	-10.6
Cc1ccc(-c2nc(C)c(CCNC(=O)C(=O)Nc3cc(C)ccc3C)s2)cc1	4.7	-1.0	3.6	0.0	3.7
CCN(CC1CCCN(CCc2cccc(OC)c2)C1)C(=O)C=C(C)C (centres undefined)	1.8	-7.7	-2.4	0.2	-8.1
CCn1c(CSc2nc(C)cc(C)n2)nnc1SCC(=O)Nc1nc(-c2ccccc2)cs1	36.6*	0.2	-2.0	3.4	3.6
N#CNC(=Nc1cccc(F)c1)SCc1cccc(F)c1	23.1	-5.8	-4.1	2.4	-31.6*
CCOC(=O)c1ccc(NC(=O)CCc2nc(-c3ccc(Cl)cc3)no2)cc1	20.4	-3.9	11.3	0.0	-19.2
Cc1cc(NC(=O)c2ccc(-c3ccccc3F)o2)no1	6.3	-3.8	36.5*	0.2	9.7
Cn1c(=O)cc(Nc2ccccc2)[nH]c1=O	2.7	-2.8	23.9	1.0	13.2
O=C(CN1C(=O)S/C(=C\c2cc(Cl)c(O)c(Cl)c2)C1=O)Nc1ccccc1	48.3*	-2.1	3.7	13.6	12.0
CCOc1ccc(N2C(=O)CN(C)C2=S)cc1	1.1	-2.3	-1.3	0.1	0.9
SMILES	D1 ag	D1 PAM	TRHR enhancer	TRHR ag	D1 antagonist
COc1ccc(/C=C2/SC(=S)N(NS(=O)(=O)c3ccc(C)cc3)C2=O)cc1	6.0	.	7.6	-1.4	-47.4*
COC(=O)CN1C(C(=O)c2ccccc2)=C(OC(=O)c2ccc(C)cc2)c2ccccc2S1(=O)=O	1.5	-0.8	8.5	1.4	2.8
O=[N+]([O-])c1ccc(N2CCN(c3ccccc3O)CC2)c(Cl)c1	9.1	-6.8	9.1	-0.7	-35.6*
COc1cc(CNC(C)(C)CO)ccc1OCC(=O)NC(C)(C)C	0.5	-4.6	-0.1	0.2	15.5
COc1ccccc1C(CC(=O)c1ccccc1)CC(=O)c1ccccc1	30.1*	-1.7	-7.9	2.0	-29.6
CC(=O)Nc1ccc(Cl)c(C(N)=O)c1	4.6	10.1	-0.3	0.4	1.0
COc1ccc(NS(=O)(=O)c2csc(C(=O)Nc3ccccc3)c2)cc1	17.5	-4.7	0.4	-0.9	-42.0*
CSc1ccc(CCNC(=O)Cn2c(C)c3cnn(-c4ccccc4)c(=O)c3c2C)cc1	0.6	-3.4	19.3	-0.3	-9.1
CCc1ccccc1NC(=O)C1=CC(c2ccc(OC)c(OC)c2)=NS(=O)(=O)N1C	34.5*!	-2.5	2.9	0.0	-11.7
Cc1cccc(N2CCN(S(=O)(=O)c3ccc4c(c3)CCN4C(=O)CCC(=O)O)CC2)c1C	2.4	7.5	4.8	0.2	2.0
COc1cccc2cc(-c3nc4ccccc4[nH]3)c(=O)oc12	0.9	-0.9	3.9	0.3	-8.3
O=C(CSc1nc(=O)[nH]c2c1CCCC2)Nc1cc(C(F)(F)F)cc(C(F)(F)F)c1	-0.8	-3.6	-0.3	-0.2	7.0
O=C(CSc1nccn1Cc1ccc(Cl)cc1)NC1CCCC1	0.7	-2.7	0.6	0.4	2.6
O=Cc1c(NCc2ccccc2Cl)c2ccccc2[nH]c1=O	3.4	-1.2	-1.6	-0.5	-33.1*
COc1cc(OC)c2c(OC)cccc2n1	0.1	-3.6	-10.4	0.2	-82.3*
Cc1ccc(/C=N/NC(=O)c2nnn(-c3nonc3N)c2CN(C)C)o1	0.2	-4.2	32.4*	-0.7	-14.2
Cc1ccc2c(c1)N(CC(=O)O)C(=O)CO2	2.4	-5.2	-4.9	0.4	-30.0*
Cc1cc(C)n(-c2ccc(C(=O)OCC(=O)NC(c3ccccc3)c3ccccc3)cc2)n1	31.1*	-6.3	-4.5	3.4	-12.0
CC(C)c1onc(C(=O)NCc2ccccn2)c1[N+](=O)[O-]	0.5	0.1	30.6*	0.5	-6.1
CCN1C(=O)/C(=C/C=C2/Sc3ccccc3N2CCO)SC1=S	32.1*	1.8	7.5	7.7	6.8
CC1CCCCN1C(=O)C1CCN(c2nc(-c3ccccc3)nc3c2CCC3)CC1 (centres undefined)	4.1	-1.6	39.4*	-1.0	1.0
CCn1nc(-c2ccccc2)c(-c2ccccc2)c(C(=O)Nc2nc(C)c(C(=O)N(C)C)s2)c1=O	3.2	1.7	0.0	0.8	-3.6
Cc1ccc(N2C(=O)CCSC23C(=O)N(Cc2ccccc2)c2ccccc23)cc1 (centres undefined)	-0.5	3.1	7.5	-1.0	7.5
COc1cccc(CN(C(=O)c2oc3ccccc3c2C)C2CCS(=O)(=O)C2)c1 (centres undefined)	6.5	0.4	-0.8	-0.1	0.9
CCOc1ccc(NC(=O)CSc2nnc(-c3ccc(C)cc3)c(-c3ccc(C)cc3)n2)cc1	-3.7	-0.9	-3.0	-0.3	2.5
CCN(CC)CCNc1nc(C(F)(F)F)nc2c1nnn2Cc1ccccc1	9.9	-1.0	4.9	1.2	-92.3*
O=C(/C=C/c1ccc(Cl)cc1Cl)Nc1ccc(CN2CCOCC2)cc1	25.3	-6.8	-0.5	1.4	-38.2*
COc1ccccc1NC(=S)NC(=O)C1CC1	1.8	-6.9	-4.7	-0.9	-42.3*
CC(=O)c1c(C)[nH]c(C(=O)N2c3ccccc3CC2C)c1C (centres undefined)	2.6	-0.7	-1.4	0.1	-41.2*

Screening data deposited in PubChem BioAssay by National Center for Advancing Translational Sciences (NCATS).
